{
  "source": "PubChem BioAssay",
  "key": {"[1]": {"target": "Nuclear receptor coactivator 3 (Homo sapiens) (UniProt Q9Y6Q9)", "sequence (Q9Y6Q9 whole entry, looked up, the tested form may be a part)": "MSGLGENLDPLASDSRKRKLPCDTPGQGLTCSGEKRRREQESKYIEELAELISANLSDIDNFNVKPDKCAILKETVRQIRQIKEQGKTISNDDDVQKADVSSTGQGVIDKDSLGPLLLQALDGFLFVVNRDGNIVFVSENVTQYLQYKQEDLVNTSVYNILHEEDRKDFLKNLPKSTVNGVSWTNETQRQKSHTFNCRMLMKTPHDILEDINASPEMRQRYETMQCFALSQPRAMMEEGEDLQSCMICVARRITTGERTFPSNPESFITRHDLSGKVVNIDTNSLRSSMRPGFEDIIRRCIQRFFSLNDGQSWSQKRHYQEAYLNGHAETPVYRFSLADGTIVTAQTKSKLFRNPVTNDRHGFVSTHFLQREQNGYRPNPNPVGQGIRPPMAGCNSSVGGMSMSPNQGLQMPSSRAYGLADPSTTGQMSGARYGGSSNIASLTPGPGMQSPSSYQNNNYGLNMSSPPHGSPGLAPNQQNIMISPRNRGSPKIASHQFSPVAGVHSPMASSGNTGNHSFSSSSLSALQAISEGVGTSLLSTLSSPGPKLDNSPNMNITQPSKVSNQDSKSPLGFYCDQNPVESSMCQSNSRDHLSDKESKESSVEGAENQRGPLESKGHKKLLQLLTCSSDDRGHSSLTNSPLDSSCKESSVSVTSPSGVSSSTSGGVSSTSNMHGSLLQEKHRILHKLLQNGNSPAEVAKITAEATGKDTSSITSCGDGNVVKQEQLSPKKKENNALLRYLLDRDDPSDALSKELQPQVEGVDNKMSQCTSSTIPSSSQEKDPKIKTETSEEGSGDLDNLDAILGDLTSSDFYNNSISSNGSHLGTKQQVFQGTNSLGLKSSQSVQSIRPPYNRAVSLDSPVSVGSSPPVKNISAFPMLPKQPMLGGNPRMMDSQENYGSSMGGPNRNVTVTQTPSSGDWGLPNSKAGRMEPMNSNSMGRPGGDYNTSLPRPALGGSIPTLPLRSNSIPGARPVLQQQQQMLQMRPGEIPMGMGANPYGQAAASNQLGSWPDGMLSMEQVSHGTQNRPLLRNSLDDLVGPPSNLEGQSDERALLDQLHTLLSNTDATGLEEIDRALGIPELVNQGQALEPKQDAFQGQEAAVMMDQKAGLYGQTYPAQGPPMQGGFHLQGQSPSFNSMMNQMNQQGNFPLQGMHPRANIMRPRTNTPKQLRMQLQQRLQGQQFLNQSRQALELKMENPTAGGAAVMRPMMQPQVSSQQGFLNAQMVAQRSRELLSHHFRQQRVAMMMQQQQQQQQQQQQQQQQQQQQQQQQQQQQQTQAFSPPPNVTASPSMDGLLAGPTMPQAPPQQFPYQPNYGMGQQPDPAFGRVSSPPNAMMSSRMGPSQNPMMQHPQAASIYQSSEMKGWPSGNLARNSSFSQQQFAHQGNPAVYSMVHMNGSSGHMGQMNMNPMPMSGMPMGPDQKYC", "test": "SRC3 coactivator transcriptional activity inhibitors, confirmation, cell-based, luminescence, quadruplicate (AID 588792;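 active = mean inhibition over 43.08%, the solvent-only control mean plus 3 SD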)", "details": "HEK293 GAL4-SRC3 luciferase reporter, at 3.6 µM, stronger effect = higher value"}, "[2]": {"test_system": "transactivating tegument protein VP16 (Human herpesvirus 1), Gal4-VP16 luciferase reporter", "test": "VP16 transactivation inhibitors, counter-screen for SRC3 inhibitor project, cell-based, luminescence, high throughput (AID 588794; in the data active = inhibition above about 30%)", "details": "mammalian cells, VP16-driven luciferase reporter luminescence; at 3.6 µM; stronger effect = higher value"}, "[3]": {"target": "(Lyso)-N-acylphosphatidylethanolamine lipase (Mus musculus) (UniProt Q8VD66)", "test": "ABHD4 inhibitors, retest, confirmation, biochemical, fluorescence polarization, mouse (AID 720658;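 active = mean inhibition across replicates above the hit cutoff set in the primary screen, cut at about 30% in these data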)", "details": "purified mABHD4, FP-Rh probe fluorescence polarization; at 8.92 µM; stronger effect = higher value"}, "[4]": {"target": "Protein phosphatase methylesterase 1 (Homo sapiens) (UniProt Q9Y570)", "sequence (Q9Y570 whole entry, looked up)": "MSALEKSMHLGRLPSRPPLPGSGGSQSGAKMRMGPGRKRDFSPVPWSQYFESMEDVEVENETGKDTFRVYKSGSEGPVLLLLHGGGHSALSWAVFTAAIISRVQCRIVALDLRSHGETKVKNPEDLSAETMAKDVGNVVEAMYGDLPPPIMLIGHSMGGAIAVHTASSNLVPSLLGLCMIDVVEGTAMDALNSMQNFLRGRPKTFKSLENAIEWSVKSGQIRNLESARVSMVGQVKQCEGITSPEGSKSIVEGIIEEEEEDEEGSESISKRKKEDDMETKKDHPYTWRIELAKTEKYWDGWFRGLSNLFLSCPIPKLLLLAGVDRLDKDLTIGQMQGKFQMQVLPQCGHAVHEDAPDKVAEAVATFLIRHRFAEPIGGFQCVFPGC", "test": "PME-1 inhibitor activity retest, confirmation, biochemical, fluorescence polarization, FP-Rh probe, triplicate (AID 2171)", "details": "recombinant PME-1, FP-Rh probe fluorescence polarization; at 5.9 µM; stronger effect = higher value"}, "[5]": {"test": "growth loss of phage-infected E. coli expressing H. pylori AddAB, confirmation, AddAB inhibitor project, absorbance, E. coli V3065, T4 phage, triplicate (AID 488942;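 active = mean inhibition above a set limit taken from the earlier primary screen, cut at about 13% in these data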)", "details": "OD, at 11.9 µM, stronger effect = higher value"}, "[6]": {"test": "growth loss of RecBCD+ E. coli with mutant T4 phage, counter-screen for AddAB inhibitor project, absorbance, V66 E. coli (AID 488955;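 active = mean inhibition above the mean of solvent-only control wells plus 3 SD, cut at about 4% in these data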)", "details": "OD growth, at 11.9 µM, stronger effect = higher value"}, "[7]": {"test": "bacterial viability inhibition counter-screen, confirmation, counter-screen for AddAB inhibitor project, absorbance (AID 488956; in the data active = inhibition above about 25%)", "details": "absorbance (AddAB counterscreen), at 11.9 µM, stronger effect = higher value"}, "[8]": {"test": "growth loss of phage-infected RecBCD+ E. coli, confirmation, RecBCD inhibitor project, absorbance, E. coli V66, T4 gene 2 phage (AID 651982;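 active = mean inhibition over triplicates exceeding the hit threshold derived in the original primary screen, cut at about 11% in these data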)", "details": "E. coli V66 + T4 2- phage, growth OD; at 11.9 µM; stronger effect = higher value"}, "[9]": {"test": "E. coli viability inhibition, counter-screen for RecBCD inhibitor project, absorbance, high throughput (AID 651983; in the data active = inhibition above about 20%)", "details": "absorbance (OD) growth, at 11.9 µM, stronger effect = higher value"}, "[10]": {"test": "growth loss of phage-infected AddAB-carrying E. coli, confirmation, counter-screen for RecBCD inhibitor project, absorbance, E. coli V3065, T4 phage (AID 651984;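 active = mean inhibition above the solvent-only control wells' mean plus 3 SD, cut at about 22% in these data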)", "details": "E. coli expressing H. pylori AddAB + T4 phage, OD growth; at 11.9 µM; stronger effect = higher value"}, "[11]": {"target": "Platelet-activating factor acetylhydrolase (Homo sapiens) (UniProt Q13093)", "sequence (Q13093 whole entry, looked up)": "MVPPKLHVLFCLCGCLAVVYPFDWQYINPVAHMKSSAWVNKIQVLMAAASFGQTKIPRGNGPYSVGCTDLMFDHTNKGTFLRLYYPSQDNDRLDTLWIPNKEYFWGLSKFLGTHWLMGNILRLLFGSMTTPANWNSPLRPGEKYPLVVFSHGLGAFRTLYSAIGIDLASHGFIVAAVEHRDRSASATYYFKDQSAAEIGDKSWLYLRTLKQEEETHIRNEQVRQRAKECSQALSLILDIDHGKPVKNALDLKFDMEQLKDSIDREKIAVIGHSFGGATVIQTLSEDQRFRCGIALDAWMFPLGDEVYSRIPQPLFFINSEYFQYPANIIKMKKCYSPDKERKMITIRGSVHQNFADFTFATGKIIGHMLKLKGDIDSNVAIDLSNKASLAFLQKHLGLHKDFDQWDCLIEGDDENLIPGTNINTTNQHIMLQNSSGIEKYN", "test": "pPAFAH (PLA2G7) enzyme inhibitors, confirmation, biochemical, fluorescence polarization, human (AID 463230;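 active = mean inhibition of the triplicate above the hit cutoff set for the earlier primary screen, cut at about 25% in these data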)", "details": "recombinant pPAFAH, FP-Rh probe fluorescence polarization; at 3.39 µM; stronger effect = higher value"}, "[12]": {"target": "Oxytocin receptor (Homo sapiens) (UniProt P30559)", "sequence (P30559 whole entry, looked up)": "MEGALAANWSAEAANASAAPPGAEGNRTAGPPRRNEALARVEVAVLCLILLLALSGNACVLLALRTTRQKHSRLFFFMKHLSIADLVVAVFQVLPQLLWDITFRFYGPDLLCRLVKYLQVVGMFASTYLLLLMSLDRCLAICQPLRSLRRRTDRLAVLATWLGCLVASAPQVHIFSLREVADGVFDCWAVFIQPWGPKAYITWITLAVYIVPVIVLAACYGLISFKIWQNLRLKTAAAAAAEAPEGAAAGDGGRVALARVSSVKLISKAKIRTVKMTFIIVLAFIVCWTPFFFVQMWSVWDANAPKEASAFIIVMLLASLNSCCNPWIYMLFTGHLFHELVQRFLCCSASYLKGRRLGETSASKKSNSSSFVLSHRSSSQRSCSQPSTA", "test": "human OXTR agonists, confirmation, fluorescence, CHO-OTR cells, triplicate (AID 434963;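 active = mean activation above about 20% derived from the earlier single-dose screen, limit read from the data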)", "details": "Fluo-8 calcium fluorescence, agonist, at 3 µM, stronger effect = higher value"}, "[13]": {"target": "Vasopressin V1a receptor (Homo sapiens) (UniProt P37288)", "sequence (P37288 whole entry, looked up)": "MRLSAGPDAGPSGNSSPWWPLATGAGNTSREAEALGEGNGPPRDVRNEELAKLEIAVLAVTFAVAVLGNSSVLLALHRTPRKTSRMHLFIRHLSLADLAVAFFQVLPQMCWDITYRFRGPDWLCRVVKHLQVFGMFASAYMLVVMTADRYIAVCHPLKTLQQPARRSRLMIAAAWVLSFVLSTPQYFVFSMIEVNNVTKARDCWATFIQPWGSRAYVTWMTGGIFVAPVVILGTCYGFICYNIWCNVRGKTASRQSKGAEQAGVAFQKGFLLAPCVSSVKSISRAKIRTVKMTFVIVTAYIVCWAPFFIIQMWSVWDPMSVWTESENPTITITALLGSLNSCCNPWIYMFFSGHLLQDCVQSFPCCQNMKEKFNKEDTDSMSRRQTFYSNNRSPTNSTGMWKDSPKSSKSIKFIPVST", "test": "V1a receptor agonists, calcium signal, counter-screen for OXTR agonist project, triplicate, fluorescence, CHO-V1R cells (AID 434991;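 active = mean activation over triplicate exceeds the hit threshold set in the earlier primary screen, cut at about 20% in these data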)", "details": "Fluo-8 calcium fluorescence, at 3 µM, stronger effect = higher value"}, "[14]": {"target": "Glutathione S-transferase omega-1 (Homo sapiens) (UniProt P78417)", "sequence (P78417 whole entry, looked up)": "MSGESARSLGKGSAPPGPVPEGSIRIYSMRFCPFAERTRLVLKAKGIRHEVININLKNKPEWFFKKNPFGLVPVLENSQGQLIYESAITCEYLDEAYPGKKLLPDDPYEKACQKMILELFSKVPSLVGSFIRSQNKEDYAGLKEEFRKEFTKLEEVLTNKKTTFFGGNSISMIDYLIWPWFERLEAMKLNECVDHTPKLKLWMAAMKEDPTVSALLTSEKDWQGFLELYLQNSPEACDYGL", "test": "GSTO1 inhibitor hit confirmation, counter-screen for RBBP9 inhibitor project, biochemical, fluorescence polarization, triplicate (AID 2176;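 active = inhibition above the primary screen's cutoff, its mean inhibition plus 3 SD, cut at about 35% in these data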)", "details": "recombinant GSTO1, probe fluorescence polarization; at 5.96 µM; stronger effect = higher value"}, "[15]": {"target": "Nuclear receptor coactivator 1 (Homo sapiens) (UniProt Q15788)", "test": "SRC1 coactivator transcriptional activity inhibitors, confirmation, cell-based, luminescence, quadruplicate (AID 588820;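 active = mean inhibition above 46.68%, the untreated control wells mean plus 3 SD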)", "details": "HEK293 GAL4-SRC1 luciferase reporter, at 3.6 µM, stronger effect = higher value"}, "[16]": {"test": "VP16 transactivation inhibitors, counter-screen for SRC1 inhibitor project, cell-based, luminescence, high throughput (AID 588824; in the data active = inhibition above about 25%)", "details": "cell-based VP16 transactivation luciferase luminescence; at 3.6 µM; stronger effect = higher value"}, "[17]": {"target": "Protein-arginine deiminase type-4 (Homo sapiens) (UniProt Q9UM07)", "sequence (Q9UM07 whole entry, looked up)": "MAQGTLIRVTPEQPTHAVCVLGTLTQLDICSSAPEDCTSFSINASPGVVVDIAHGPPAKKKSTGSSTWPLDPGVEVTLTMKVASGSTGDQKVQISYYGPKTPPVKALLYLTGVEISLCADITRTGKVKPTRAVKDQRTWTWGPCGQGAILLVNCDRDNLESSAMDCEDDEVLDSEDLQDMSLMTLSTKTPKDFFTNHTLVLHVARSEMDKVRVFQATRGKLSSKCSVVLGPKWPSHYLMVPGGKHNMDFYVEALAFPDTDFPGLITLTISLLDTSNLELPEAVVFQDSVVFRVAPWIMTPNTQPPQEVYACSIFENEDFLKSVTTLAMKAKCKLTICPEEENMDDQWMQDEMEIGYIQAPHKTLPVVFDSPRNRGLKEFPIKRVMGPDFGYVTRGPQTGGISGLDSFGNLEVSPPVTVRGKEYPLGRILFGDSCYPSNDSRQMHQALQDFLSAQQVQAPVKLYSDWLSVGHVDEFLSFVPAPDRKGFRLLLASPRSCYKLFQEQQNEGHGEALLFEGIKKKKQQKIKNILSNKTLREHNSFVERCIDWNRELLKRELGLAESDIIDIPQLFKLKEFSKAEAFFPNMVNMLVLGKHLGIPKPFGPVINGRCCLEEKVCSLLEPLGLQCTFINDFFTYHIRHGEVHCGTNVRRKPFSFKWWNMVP", "test": "human PAD4 inhibitors, confirmation, biochemical, fluorescence polarization (AID 488796;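 active = mean inhibition across replicates above the hit cutoff set by the earlier primary screen, cut at about 15% in these data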)", "details": "recombinant PAD4, RCA probe fluorescence polarization; at 6.36 µM; stronger effect = higher value"}, "[18]": {"test": "StAR promoter reporter inhibitors, counter-screen for LRH-1 inverse agonist project, cell-based, luminescence, high throughput (AID 651611; in the data active = inhibition above about 28%)", "details": "StAR promoter luciferase reporter counterscreen, at 3.6 µM, stronger effect = higher value"}, "[19]": {"target": "Nuclear receptor subfamily 5 group A member 2 (Homo sapiens) (UniProt O00482)", "sequence (O00482 whole entry, looked up)": "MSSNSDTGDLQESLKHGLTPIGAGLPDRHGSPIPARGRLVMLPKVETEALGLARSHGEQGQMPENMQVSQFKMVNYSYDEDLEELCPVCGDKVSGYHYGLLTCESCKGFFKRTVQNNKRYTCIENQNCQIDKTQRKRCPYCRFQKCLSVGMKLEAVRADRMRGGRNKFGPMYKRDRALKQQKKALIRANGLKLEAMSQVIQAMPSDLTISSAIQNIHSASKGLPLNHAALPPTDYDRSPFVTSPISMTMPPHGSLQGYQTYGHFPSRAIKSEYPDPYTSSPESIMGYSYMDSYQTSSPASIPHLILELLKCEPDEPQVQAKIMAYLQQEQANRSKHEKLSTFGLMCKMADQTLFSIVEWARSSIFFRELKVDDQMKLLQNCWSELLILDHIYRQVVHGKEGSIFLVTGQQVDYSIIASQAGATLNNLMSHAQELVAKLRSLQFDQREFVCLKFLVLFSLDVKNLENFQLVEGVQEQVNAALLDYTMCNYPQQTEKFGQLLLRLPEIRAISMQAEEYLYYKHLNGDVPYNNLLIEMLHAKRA", "test": "LRH-1 (NR5A2) inverse agonists, retest, confirmation, cell-based, luminescence (AID 651613; in the data active = inhibition above about 42%)", "details": "cell-based LRH-1 luciferase reporter, inverse agonism; at 3.6 µM; stronger effect = higher value"}, "[20]": {"target": "Steroidogenic factor 1 (Homo sapiens) (UniProt Q13285)", "sequence (Q13285 whole entry, looked up)": "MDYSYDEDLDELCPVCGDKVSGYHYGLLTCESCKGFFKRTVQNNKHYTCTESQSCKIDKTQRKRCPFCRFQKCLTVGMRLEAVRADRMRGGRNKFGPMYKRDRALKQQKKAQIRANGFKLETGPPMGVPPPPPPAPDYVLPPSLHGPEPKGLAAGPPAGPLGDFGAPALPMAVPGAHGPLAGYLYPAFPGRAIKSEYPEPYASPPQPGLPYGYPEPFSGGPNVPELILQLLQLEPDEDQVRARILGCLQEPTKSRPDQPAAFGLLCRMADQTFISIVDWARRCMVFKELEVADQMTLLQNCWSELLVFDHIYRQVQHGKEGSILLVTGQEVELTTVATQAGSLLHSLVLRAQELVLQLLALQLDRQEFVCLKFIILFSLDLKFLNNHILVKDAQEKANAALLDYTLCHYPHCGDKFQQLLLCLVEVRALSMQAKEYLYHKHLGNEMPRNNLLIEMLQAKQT", "test": "SF1 (NR5A1) inverse agonists, counter-screen for LRH-1 inverse agonist project, cell-based, luminescence, high throughput (AID 651614; in the data active = inhibition above about 44%)", "details": "cell-based SF1 luciferase reporter, at 3.6 µM, stronger effect = higher value"}, "[21]": {"test": "VP16 transactivation reporter inhibitors, counter-screen for LRH-1 inverse agonist project, cell-based, luminescence, high throughput (AID 651615; in the data active = inhibition above about 33%)", "details": "Gal4-VP16 luciferase reporter cells, at 3.6 µM, stronger effect = higher value"}},
  "note": "A number with no mark means an inactive call. Some of the results follow. Calls of active or inactive are those of the source.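 Rule for the calls, unless noted: active = inhibition above the hit cutoff set in the earlier primary screen (cut at about 27% in these data); inactive = the rest.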",
  "data": [
    {"smiles": "CCOc1cccc(=NC2CCCCC2)c2c(C)[nH]c(C)c12", "values": [
      {"measurement": "inhibition", "setting": "[1]", "value": 21.3, "unit": "%"},
      {"measurement": "inhibition", "setting": "[2]", "value": 20.1, "unit": "%"},
      {"measurement": "inhibition", "setting": "[3]", "value": 16.3, "unit": "%"}
    ]},
    {"smiles": "O=P(Oc1ccccc1)(Oc1ccccc1)C(O)c1ccccc1", "note": "(centres undefined)", "values": [
      {"measurement": "inhibition", "setting": "[4]", "value": "78.1% (active)"}
    ]},
    {"smiles": "O=[N+]([O-])c1cnc2ccc3ccccc3c2c1", "values": [
      {"measurement": "inhibition", "setting": "[5]", "value": "103% (active)"},
      {"measurement": "inhibition", "setting": "[6]", "value": "21.8% (active)"},
      {"measurement": "inhibition", "setting": "[7]", "value": "63.5% (active)"},
      {"measurement": "inhibition", "setting": "[8]", "value": "18.2% (active)"},
      {"measurement": "inhibition", "setting": "[9]", "value": "20.3% (active)"},
      {"measurement": "inhibition", "setting": "[10]", "value": "76.8% (active)"}
    ]},
    {"smiles": "CCn1c(O)c(C=NCCN2CCOCC2)c(=O)n(CC)c1=S", "values": [
      {"measurement": "inhibition", "setting": "[1]", "value": 9.7, "unit": "%"},
      {"measurement": "inhibition", "setting": "[2]", "value": 7.94, "unit": "%"}
    ]},
    {"smiles": "Cc1nn(-c2ccccc2)c(C)c1NC(=O)COC(=O)Cc1ccccc1", "values": [
      {"measurement": "inhibition", "setting": "[11]", "value": "43.1% (active)"}
    ]},
    {"smiles": "Cc1cc2c(C(C)C)c(O)c(O)c(C=O)c2c(O)c1-c1c(C)cc2c(C(C)C)c(O)c(O)c(C=O)c2c1O", "values": [
      {"measurement": "inhibition", "setting": "[1]", "value": 5.58, "unit": "%"},
      {"measurement": "inhibition", "setting": "[2]", "value": 22.2, "unit": "%"}
    ]},
    {"smiles": "CN(C)S(=O)(=O)c1cc(C(=O)N2CCC(C(=O)O)(c3ccccc3)CC2)ccc1Cl", "values": [
      {"measurement": "inhibition", "setting": "[5]", "value": "85.5% (active)"},
      {"measurement": "inhibition", "setting": "[6]", "value": 1.24, "unit": "%"},
      {"measurement": "inhibition", "setting": "[7]", "value": "26.1% (active)"}
    ]},
    {"smiles": "CC(Cc1ccccc1)NCCC(c1ccccc1)c1ccccc1", "note": "(centres undefined)", "values": [
      {"measurement": "activation", "setting": "[12]", "value": 11.2, "unit": "%"},
      {"measurement": "activation", "setting": "[13]", "value": 4.33, "unit": "%"}
    ]},
    {"smiles": "NCCc1ccc(S(=O)(=O)F)cc1", "values": [
      {"measurement": "inhibition", "setting": "[11]", "value": "71.9% (active)"}
    ]},
    {"smiles": "NP(=O)(Oc1ccc(Cl)cc1)Oc1ccc(Cl)cc1", "values": [
      {"measurement": "inhibition", "setting": "[4]", "value": "63.4% (active)"}
    ]},
    {"smiles": "O=c1[nH]c2ccccc2n1C1CCN(C(CCc2ccccc2)c2nnnn2-c2ccc3c(c2)OCCO3)CC1", "note": "(centres undefined)", "values": [
      {"measurement": "inhibition", "setting": "[1]", "value": 30.3, "unit": "%"},
      {"measurement": "inhibition", "setting": "[2]", "value": "48.9% (active)"}
    ]},
    {"smiles": "O=C(O)COc1ccccc1/C=C1\\C(=O)NC(=O)N(CCC2=CCCCC2)C1=O", "values": [
      {"measurement": "inhibition", "setting": "[14]", "value": 9.09, "unit": "%"}
    ]},
    {"smiles": "Cc1ccc(C(O)P(=O)(Oc2ccccc2)Oc2ccccc2)cc1", "note": "(centres undefined)", "values": [
      {"measurement": "inhibition", "setting": "[4]", "value": "59.9% (active)"}
    ]},
    {"smiles": "CNc1ccc2nc3ccccc3[n+](C)c2c1", "values": [
      {"measurement": "inhibition", "setting": "[4]", "value": "61.7% (active)"},
      {"measurement": "inhibition", "setting": "[15]", "value": -4.23, "unit": "%"},
      {"measurement": "inhibition", "setting": "[16]", "value": 3.25, "unit": "%"}
    ]},
    {"smiles": "CCNc1nc2[nH]c(=O)c3c(c2s1)OC(N)=C(C#N)C3c1cccs1", "note": "(centres undefined)", "values": [
      {"measurement": "inhibition", "setting": "[14]", "value": 7.87, "unit": "%"}
    ]},
    {"smiles": "COc1ccc(-n2c(O)c(C(C)=NCCCn3ccnc3)c(=O)[nH]c2=O)cc1", "values": [
      {"measurement": "inhibition", "setting": "[1]", "value": 31.6, "unit": "%"},
      {"measurement": "inhibition", "setting": "[2]", "value": "32.6% (active)"}
    ]},
    {"smiles": "CC1=CC2/C=C(\\C)CCC(O)C(O)/C=C/C(=O)C23C(=O)NC(CC(C)C)C3C1C", "note": "(centres undefined)", "values": [
      {"measurement": "inhibition", "setting": "[1]", "value": 36, "unit": "%"},
      {"measurement": "inhibition", "setting": "[2]", "value": "54.8% (active)"}
    ]},
    {"smiles": "O=[N+]([O-])c1ccc(NCc2ccccc2)c2nonc12", "values": [
      {"measurement": "inhibition", "setting": "[4]", "value": "50.5% (active)"}
    ]},
    {"smiles": "CCC(=O)c1cn(Cc2ccccc2C#N)c2ccccc12", "values": [
      {"measurement": "inhibition", "setting": "[4]", "value": 19.9, "unit": "%"}
    ]},
    {"smiles": "COc1ccccc1C1=NCc2nnc(CSC)n2-c2ccc(Cl)cc21", "values": [
      {"measurement": "inhibition", "setting": "[17]", "value": 12.9, "unit": "%"}
    ]},
    {"smiles": "Cn1ncnc2c(=O)n(C)c(=O)nc1-2", "values": [
      {"measurement": "inhibition", "setting": "[4]", "value": "43.2% (active)"},
      {"measurement": "inhibition", "setting": "[18]", "value": "76.9% (active)"},
      {"measurement": "inhibition", "setting": "[19]", "value": "92.6% (active)"},
      {"measurement": "inhibition", "setting": "[20]", "value": "84.3% (active)"},
      {"measurement": "inhibition", "setting": "[21]", "value": "87.6% (active)"}
    ]},
    {"smiles": "Oc1c(Br)c(Br)c(Br)c(Br)c1Br", "values": [
      {"measurement": "inhibition", "setting": "[4]", "value": "84.2% (active)"}
    ]},
    {"smiles": "O=C1CC(=O)N(Cc2ccccc2)C(=O)N1CCCCCCN1C(=O)CC(=O)N(Cc2ccccc2)C1=O", "values": [
      {"measurement": "inhibition", "setting": "[11]", "value": 4.95, "unit": "%"}
    ]}
  ]
}
